# Data as given in the supplement of paper PMC12340641.
# Structures can show the parent of a compound that is named as a salt. ± gives the standard deviation of the averaged measurements.
# Tests used:
# [1] = target: IKZF1 (dCK*-IKZF1 fusion in HEK293FT) (UniProt Q13422); experiment: inhibition of IKZF1 HTRF signal (DMSO = 0%, pomalidomide 10 uM = 100%); higher = lower IKZF1 protein level; details: compound concentration: 5 uM, overnight (~20 h)
# Method in brief: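 For percent inhibition of IKZF1 signal, each plate was normalised to vehicle and to a reference degrader. Cells were HEK293FT stably expressing an IKZF1 fusion, plated at 2000/well in 384-well format and treated overnight at 37 °C with 5 μM compound, one well each. Lysates were probed overnight with a commercial HTRF total-IKZF1 antibody kit, with the 665/620 nm ratio background-subtracted and vehicle and degrader fixed at 0% and 100%.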
# [2] = test system: HEK293FT dCK*-only; experiment: relative growth in counter assay (no AraC = 100%, AraC + DMSO = 0%); higher = more growth rescue independent of IKZF1; details: compound concentration: 5 uM; AraC concentration: 0.3 uM; overnight pretreatment + 4 days AraC
# Method in brief: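 HEK293FT cells carrying only an engineered kinase construct were plated at 300 per well (384-well) and given 5 μM compound 2 h later. Following overnight at 37 °C, a nucleoside suicide substrate (0.3 μM) plus medium was added for 4 days. Hoechst 33342-stained nuclei were imaged and counted on day 5, with 100% assigned to wells without suicide substrate and 0% to substrate plus vehicle on each plate.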
# [3] = test system: HEK293FT dCK*-IKZF1; experiment: relative growth recovery (pomalidomide 10 uM = 100%, DMSO = 0%); higher = more growth rescue (IKZF1 fusion degradation); details: compound concentration: 5 uM; AraC concentration: 0.3 uM; overnight pretreatment + 4 days AraC
# Method in brief: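 HEK293FT cells stably expressing a dCK*-IKZF1 fusion (300/well, 384-well) received 5 μM compound 2 h after seeding. After overnight at 37 °C they received a nucleoside suicide substrate at 0.3 μM plus medium for 4 days. On day 5, Hoechst 33342-stained nuclei were counted by whole-well imaging. Growth recovery was normalised per plate to a reference degrader (100%) and vehicle (0%); values are means of duplicates run on different days.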
# Sequence of IKZF1 (dCK*-IKZF1 fusion in HEK293FT) (Q13422 whole entry, looked up, the tested form may be a part): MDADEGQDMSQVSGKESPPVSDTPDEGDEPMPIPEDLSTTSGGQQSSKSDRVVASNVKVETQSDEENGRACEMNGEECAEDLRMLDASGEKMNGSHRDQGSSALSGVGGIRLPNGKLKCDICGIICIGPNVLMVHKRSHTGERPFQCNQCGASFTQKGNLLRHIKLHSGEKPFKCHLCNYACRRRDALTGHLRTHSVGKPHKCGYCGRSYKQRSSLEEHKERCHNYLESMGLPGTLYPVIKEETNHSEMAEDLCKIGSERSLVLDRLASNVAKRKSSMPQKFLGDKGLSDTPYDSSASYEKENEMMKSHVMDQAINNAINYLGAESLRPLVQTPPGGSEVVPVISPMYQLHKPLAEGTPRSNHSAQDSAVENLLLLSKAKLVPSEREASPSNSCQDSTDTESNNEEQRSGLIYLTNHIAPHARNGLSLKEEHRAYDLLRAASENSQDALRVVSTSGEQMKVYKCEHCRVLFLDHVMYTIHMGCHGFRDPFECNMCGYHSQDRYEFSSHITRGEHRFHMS
Compound,inhibition of IKZF1 HTRF signal [1] [%],relative growth in counter assay [2] [%],relative growth recovery [3] [%]
CCOC(=O)C1=C(C)NC(C)=C(C(=O)OC)C1c1cccc(Cl)c1Cl (stereo not drawn),18,-9.69,-1.19
c1ccc2c(c1)CCC[C@H]2Nc1nc2ccccc2[nH]1,-34.6,-1.81,-0.405
c1ccc(C(NCCNC(c2ccccc2)c2ccccc2)c2ccccc2)cc1,-1.32,3.27,3.32
CCN(CC)CCNc1ccc(CO)c2sc3ccccc3c(=O)c12 [Hycanthone],-30.4,-31.9,-12.3
NC(=O)N/N=C/c1ccc(Oc2ccc(F)cc2)cc1,-35,2.45,-1.07
Cc1ccc(S(=O)(=O)NC(=O)NN2CCCCCC2)cc1,-31.1,0.45,-2.75
Cc1ccc(-c2ccc(C)cn2)nc1 [abametapir],-30.6,4.64,0.52
OC(c1cc(C(F)(F)F)nc2c(C(F)(F)F)cccc12)C1CCCCN1 (stereo not drawn) [Mefloquine HCl],-25.2,-1.31,-6.05
Clc1ccc(CSC(Cn2ccnc2)c2ccc(Cl)cc2Cl)cc1 (stereo not drawn),-35.5,-4.03,-1.39
c1ccc(C(NCc2cccnc2)(c2ccccc2)c2ccccc2)cc1,-26.2,3.05,-0.7
Clc1ccc2c(N3CCN(CCCN4CCN(c5ccnc6cc(Cl)ccc56)CC4)CC3)ccnc2c1,17,3.87,-1.17
O=C(/C=C/c1ccc(O)c(O)c1)c1ccc(O)cc1O [Butein],8.77,-27.3,-8.42
OC(c1cc(C(F)(F)F)nc2c(C(F)(F)F)cccc12)C1CCCCN1 (stereo not drawn),-31.6,-10.6,-7.16
CN(C)CCCN1c2ccccc2Sc2ccc(C(F)(F)F)cc21,-28.3,6.11,1.67
CNCCC(Oc1ccc(C(F)(F)F)cc1)c1ccccc1 (stereo not drawn) [Fluoxetine HCl],-26.7,-5.41,1.15
NC(=O)c1cn([C@@H]2O[C@H](CO)[C@@H](O)[C@H]2O)c2ncnc(N)c2c1=O,-11.4,-10.5,-1.56
COC(=O)C1=C(C)NC(C)=C(C(=O)OC(C)C)C1c1cccc2nonc12 (stereo not drawn) [isradipine],-28.6,-4.67,1.6
COC(=O)Nc1nc2cc(C(=O)c3ccccc3)ccc2[nH]1 [Mebendazole],9.13,-30.6,-10.7
Cc1cc(/C=C/c2ccc3cc(N(C)C)ccc3[n+]2C)c(C)n1-c1ccccc1.Cc1cc(/C=C/c2ccc3cc(N(C)C)ccc3[n+]2C)c(C)n1-c1ccccc1 [pyrvinium],76.3,-34.4,-13.1
CC[n+]1c(-c2ccccc2)c2cc(N)ccc2c2ccc(N)cc21,39.8,-32.8,-12.2
CC(C)/N=c1\cc2n(-c3ccc(Cl)cc3)c3ccccc3nc-2cc1Nc1ccc(Cl)cc1,16.2,-8.1,0.915
NC(=O)Nc1sc(-c2ccc(F)cc2)cc1C(N)=O,-33.5,-26.8,-9.27

Compound,inhibition of IKZF1 HTRF signal [1] [%],relative growth in counter assay [2] [%],relative growth recovery [3] [%]
OC1(c2ccc(Cl)c(C(F)(F)F)c2)CCN(CCCC(c2ccc(F)cc2)c2ccc(F)cc2)CC1,-28.8,-26,-5.21
O=C(c1cccc(Cl)c1F)N1CCN(Cc2cccc(Nc3nccs3)n2)CC1,-54.8,-32.1,-11.2
CN1CCCCC1CCN1c2ccccc2Sc2ccc(S(C)=O)cc21 (stereo not drawn) [mesoridazine besylate],-49.8,10.8,-0.555
Nc1nnc(-c2cccc(Cl)c2Cl)c(N)n1,-57.4,0.9,-1.71
OCCN1CCN(CCCN2c3ccccc3Sc3ccc(Cl)cc32)CC1 [Perphenazine],0.695 ± 0.86,7.41 ± 5.6,2.98 ± 1
CC(=O)N(OCc1ccccc1)[C@@H]1c2cc(C#N)ccc2OC(C)(C)[C@H]1O,-1.85,4.48,-0.925
Cc1cc(C(C)(C)CC(C)(C)C)ccc1OCCOCC[N+](C)(C)Cc1ccccc1,-17.4,-4.05,5.47
CN1CCN(c2ncc(-c3cc(Cl)cc(Cl)c3Cl)c(N)n2)CC1 [sipatrigine],11.5,5.22,2.4
O=C(OC)C1=C(C)NC(C)=C(C(OCCCN3CCC(C4=CC=CC=C4)(C5=CC=CC=C5)CC3)=O)[C@H]1[C@]2=CC=CC([N+]([O-])=O)=C2 [niguldipine-(S)-(+)],-12,-29.9,-10.5
CN1C(=O)/C(=C2/C(=O)Nc3ccccc32)c2ccccc21 [Meisoindigo],-22.1,-7.74,-3.15
Nc1ccc(-c2ccc3ncc4ccc(=O)n(-c5cccc(C(F)(F)F)c5)c4c3c2)cn1 [torin-2],66.5,-34.6,-12.2
COc1ccccc1Oc1c(NS(=O)(=O)c2ccc(C)cn2)nc(-c2ccncc2)nc1OC [Avosentan],-39.7,-4.67,-1.19
COc1ccc(-c2ccc3ncc4c(c3c2)n(-c2ccc(N3CCNCC3)c(C(F)(F)F)c2)c(=O)n4C)cn1,88.1,-35.1,-15.2
COc1cc(OC)c(/C=C2/C(=O)Nc3ccccc32)c(OC)c1,-15.9,-33.5,-11.3
Nc1ccc2cc3ccc(N)cc3nc2c1,62.9,-35.1,-15
C[C@H]1[C@H](OC(=O)CCC(=O)O)O[C@@H]2O[C@@]3(C)CC[C@H]4[C@H](C)CC[C@@H]1[C@@]24OO3,37.4,-30,-9.71
Cc1cc(/C=C2\SC(=O)N(c3ccccc3)C2=O)c(C)n1-c1cccnc1,-32.6,-4.98,0.895
OCCN1CCN(CCCN2c3ccccc3Sc3ccc(Cl)cc32)CC1,-36.5,3.78,4.08
CC1(C)C(/C=C/C=C/C=C/C=C2/N(CCCCS(=O)(=O)[O-])c3ccc4ccccc4c3C2(C)C)=[N+](CCCCS(=O)(=O)[O-])c2ccc3ccccc3c21 [Cardiogreen],-28.9,-5.7,0.4
CC(=O)Nc1ncc([N+](=O)[O-])s1,6.78,5.87,-3.04
CCSc1ccc2c(c1)N(CCCN1CCN(C)CC1)c1ccccc1S2 [thiethylperazine],24.1,-4.22,1.55
CCCSc1ccc2[nH]c(NC(=O)OC)nc2c1 [Albendazole],3.53,6.7,-0.675

Compound,inhibition of IKZF1 HTRF signal [1] [%],relative growth in counter assay [2] [%],relative growth recovery [3] [%]
NC(=O)N/N=C/c1ccc([N+](=O)[O-])o1,-34.9,-3.72,-4.82
COc1cc([C@@H]2c3cc4c(cc3[C@@H](O[C@@H]3O[C@@H]5CO[C@@H](C)O[C@H]5[C@H](O)[C@H]3O)[C@H]3COC(=O)C23)OCO4)cc(OC)c1O (stereo partly drawn) [Etoposide],-10.2,-34.7,-12.9
CC[C@]1(O)C[C@H]2C[N@@](CCc3c([nH]c4ccccc34)[C@@](C(=O)OC)(c3cc4c(cc3OC)N(C=O)[C@H]3[C@@](O)(C(=O)OC)[C@H](OC(C)=O)[C@]5(CC)C=CCN6CC[C@]43[C@@H]65)C2)C1 [Vincristine (sulfate)],-10.4,-34.5,-11.7
Cc1cc(C)c(C2=NOC3C4CCC(C4)C23)c(C)c1 (stereo not drawn),-34,1.92,-0.34
Cc1cc(Nc2ncc(Cl)c(Nc3ccccc3S(=O)(=O)C(C)C)n2)c(OC(C)C)cc1C1CCN(CC(=O)NCCNc2cccc3c2C(=O)N(C2CCC(=O)NC2=O)C3=O)CC1 (stereo not drawn),24.5,3.63,24.8
CCN(CC)CCCC(C)Nc1c2ccc(Cl)cc2nc2ccc(OC)cc12 (stereo not drawn),57.3,-34.1,-13.4
c1cncc(CN2CCC(n3ncc4c(N5CCOCC5)nc(-c5ccc6[nH]ccc6c5)nc43)CC2)c1,30.4,-26.4,-11.3
Nc1nc(=O)n([C@H]2C[C@H](O)[C@@H](CO)O2)cc1F [5-Fluoro-2'-deoxycytidine],-4.07,-26.3,-8.98
COC(=O)C1=C(C)NC(C)=C(C(=O)OC)C1c1ccccc1[N+](=O)[O-],-23.7,-4.16,-3.38
Cc1ccccc1/N=N/c1ccc(NC(=O)c2ccnn2C)c(C)c1,-27,-9.17,-0.005
"O=C(CCCCCCC(=O)Nc1ccccc1)NO [Vorinostat (SAHA, MK0683)]",-29.5,-30.5,-11.6
O=C(CSc1nnc2c(n1)[nH]c1ccccc12)Nc1ccc(Cl)cn1,4.2,-5.82,1.11
O=C(N/N=C/c1ccc([N+](=O)[O-])o1)c1ccc(O)cc1,10.2,-1.19,-2
CCOC(=O)c1ccc(N)cc1,16.4,-10.5,-2.68
CCC1(O)CC2CN(CCc3c([nH]c4ccccc34)[C@@](C(=O)OC)(c3cc4c(cc3OC)N(C=O)C3[C@]45CCN4CC=C[C@@](CC)([C@@H](OC(C)=O)[C@]3(O)C(=O)OC)[C@H]45)C2)C1 (stereo partly drawn) [Vincristine sulfate],-23.3,-33.7,-11.8
COC(=O)Nc1nc2cc(C(=O)c3ccc(F)cc3)ccc2[nH]1,-13.6,-8,-4.8
NS(=O)(=O)c1cc2c(cc1Cl)NC(C(Cl)Cl)NS2(=O)=O (stereo not drawn),19.3,-3.14,-3.58
NC(=O)N1c2ccccc2CC(=O)c2ccccc21,17.9,5.74,-1.02
O=C(O)c1ccc(S(=O)(=O)N(Cc2ccc(OC(F)(F)F)cc2)c2ncc(C(F)(F)F)cc2Cl)cc1,-23.7,5.77,2.16
COc1cc(C(=O)NS(=O)(=O)c2ccccc2C)ccc1Cc1cn(C)c2ccc(NC(=O)OC3CCCC3)cc12 [Zafirlukast],-43.3,-15.2,-5.17
OCCN=CCNc1ccc(NCCNCCO)c2c(O)c3c(O)ccc(O)c3c(O)c12 [Mitoxantrone HCl],-45.5,-34.8,-13.6
CC(CCc1ccc(O)cc1)NCCc1ccc(O)c(O)c1 (stereo not drawn) [Dobutamine HCl],18.6,-5.22,-1.12
